# Measured values taken from the supplement of paper PMC7724964.
# T1: TDRKH 290-430 TUDOR+SNase (domain begin residue: 290, domain end residue: 430), Q9Y2W6
# T1 chain: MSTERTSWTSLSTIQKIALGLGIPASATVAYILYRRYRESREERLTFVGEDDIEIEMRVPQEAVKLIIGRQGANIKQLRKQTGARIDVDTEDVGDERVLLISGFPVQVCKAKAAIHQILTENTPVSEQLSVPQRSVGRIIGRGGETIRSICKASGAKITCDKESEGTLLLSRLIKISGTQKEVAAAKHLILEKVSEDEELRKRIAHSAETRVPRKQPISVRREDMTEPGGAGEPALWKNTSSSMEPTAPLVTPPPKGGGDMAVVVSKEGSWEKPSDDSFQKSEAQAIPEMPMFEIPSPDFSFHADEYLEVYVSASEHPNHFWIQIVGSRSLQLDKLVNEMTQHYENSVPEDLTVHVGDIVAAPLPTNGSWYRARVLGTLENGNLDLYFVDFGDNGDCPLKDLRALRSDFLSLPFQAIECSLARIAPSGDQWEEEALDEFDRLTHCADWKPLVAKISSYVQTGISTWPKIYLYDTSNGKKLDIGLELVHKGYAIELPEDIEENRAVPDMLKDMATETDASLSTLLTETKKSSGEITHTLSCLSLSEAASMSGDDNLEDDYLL
# T2: STAM 1-143 VHS (domain begin residue: 1, domain end residue: 143), Q92783
# T2 chain: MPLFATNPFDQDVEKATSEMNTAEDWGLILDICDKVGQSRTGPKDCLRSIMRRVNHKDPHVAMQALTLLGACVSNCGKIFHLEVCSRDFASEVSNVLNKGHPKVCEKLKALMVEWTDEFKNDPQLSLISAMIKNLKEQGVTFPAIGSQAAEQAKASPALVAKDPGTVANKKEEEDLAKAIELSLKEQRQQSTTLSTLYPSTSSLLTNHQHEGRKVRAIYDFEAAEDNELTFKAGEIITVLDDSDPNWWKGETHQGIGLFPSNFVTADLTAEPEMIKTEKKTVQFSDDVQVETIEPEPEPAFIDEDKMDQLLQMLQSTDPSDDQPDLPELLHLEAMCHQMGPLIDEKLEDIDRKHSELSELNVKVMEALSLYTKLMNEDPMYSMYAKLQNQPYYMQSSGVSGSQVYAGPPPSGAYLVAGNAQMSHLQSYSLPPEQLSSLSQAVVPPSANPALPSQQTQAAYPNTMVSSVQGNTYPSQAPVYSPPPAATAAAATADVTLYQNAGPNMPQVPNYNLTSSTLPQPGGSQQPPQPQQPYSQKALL
# T3: TOM1L1 1-150 VHS (domain begin residue: 1, domain end residue: 150), O75674
# T3 chain: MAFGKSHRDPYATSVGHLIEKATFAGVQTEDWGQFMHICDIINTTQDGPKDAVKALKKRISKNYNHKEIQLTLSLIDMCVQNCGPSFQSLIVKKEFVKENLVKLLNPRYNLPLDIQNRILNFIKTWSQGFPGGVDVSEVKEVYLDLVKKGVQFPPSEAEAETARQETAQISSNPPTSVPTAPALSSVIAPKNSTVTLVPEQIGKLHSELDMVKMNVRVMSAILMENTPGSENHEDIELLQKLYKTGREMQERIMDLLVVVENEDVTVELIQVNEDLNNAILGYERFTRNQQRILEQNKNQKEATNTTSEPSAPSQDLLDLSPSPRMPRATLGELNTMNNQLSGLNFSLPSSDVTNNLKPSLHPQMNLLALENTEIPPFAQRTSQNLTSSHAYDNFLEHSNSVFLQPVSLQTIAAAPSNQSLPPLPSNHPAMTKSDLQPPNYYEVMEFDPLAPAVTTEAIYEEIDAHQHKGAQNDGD
# T4: TDRD1 261-449 TUDOR (domain begin residue: 261, domain end residue: 449), Q9BXT4
# T4 chain: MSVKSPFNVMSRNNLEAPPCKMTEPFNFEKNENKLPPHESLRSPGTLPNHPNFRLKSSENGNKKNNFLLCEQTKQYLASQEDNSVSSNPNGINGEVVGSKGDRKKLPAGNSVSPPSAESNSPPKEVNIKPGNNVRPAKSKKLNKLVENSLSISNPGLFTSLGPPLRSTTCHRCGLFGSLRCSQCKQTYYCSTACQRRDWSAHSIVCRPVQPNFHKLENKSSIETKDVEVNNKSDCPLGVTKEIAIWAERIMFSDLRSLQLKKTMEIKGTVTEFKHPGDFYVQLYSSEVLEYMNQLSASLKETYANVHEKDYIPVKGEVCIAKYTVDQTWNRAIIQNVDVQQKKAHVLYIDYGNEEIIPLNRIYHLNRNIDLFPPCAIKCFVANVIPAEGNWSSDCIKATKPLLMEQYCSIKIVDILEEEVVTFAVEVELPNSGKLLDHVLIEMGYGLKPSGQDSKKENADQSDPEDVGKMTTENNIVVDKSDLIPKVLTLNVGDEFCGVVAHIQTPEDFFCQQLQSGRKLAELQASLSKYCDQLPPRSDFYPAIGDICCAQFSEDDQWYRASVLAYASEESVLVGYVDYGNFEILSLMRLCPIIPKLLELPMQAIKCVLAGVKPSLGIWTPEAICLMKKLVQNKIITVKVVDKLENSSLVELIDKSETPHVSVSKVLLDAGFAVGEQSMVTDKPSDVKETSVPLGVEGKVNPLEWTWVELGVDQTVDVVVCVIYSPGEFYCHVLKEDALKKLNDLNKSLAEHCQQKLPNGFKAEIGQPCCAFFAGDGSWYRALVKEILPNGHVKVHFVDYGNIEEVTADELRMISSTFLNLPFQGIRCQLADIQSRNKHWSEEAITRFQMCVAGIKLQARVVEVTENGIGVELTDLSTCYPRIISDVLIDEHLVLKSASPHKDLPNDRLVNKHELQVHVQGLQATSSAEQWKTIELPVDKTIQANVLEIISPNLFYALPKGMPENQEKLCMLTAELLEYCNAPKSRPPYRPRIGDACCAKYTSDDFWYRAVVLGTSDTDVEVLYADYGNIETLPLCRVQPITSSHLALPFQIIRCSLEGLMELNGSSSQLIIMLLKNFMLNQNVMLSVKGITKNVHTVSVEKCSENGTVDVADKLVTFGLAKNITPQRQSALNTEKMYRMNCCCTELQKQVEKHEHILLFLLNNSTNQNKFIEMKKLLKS
# T5: TOM1L2 1-153 VHS (domain begin residue: 1, domain end residue: 153), Q6ZVM7
# T5 chain: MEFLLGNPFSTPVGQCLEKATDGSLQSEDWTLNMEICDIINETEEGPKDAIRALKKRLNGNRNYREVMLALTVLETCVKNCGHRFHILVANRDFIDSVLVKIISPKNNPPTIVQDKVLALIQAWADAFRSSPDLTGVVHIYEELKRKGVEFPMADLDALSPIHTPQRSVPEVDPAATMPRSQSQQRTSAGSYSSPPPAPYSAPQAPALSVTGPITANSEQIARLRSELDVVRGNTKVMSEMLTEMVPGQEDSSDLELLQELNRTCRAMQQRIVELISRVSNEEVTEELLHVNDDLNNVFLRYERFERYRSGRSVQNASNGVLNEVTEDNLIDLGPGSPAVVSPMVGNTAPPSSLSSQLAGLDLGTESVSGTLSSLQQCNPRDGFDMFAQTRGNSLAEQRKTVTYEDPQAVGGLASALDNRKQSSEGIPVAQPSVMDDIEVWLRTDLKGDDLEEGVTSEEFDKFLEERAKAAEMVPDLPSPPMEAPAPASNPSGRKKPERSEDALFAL
# T6: TERF1 58-268 TRF (domain begin residue: 58, domain end residue: 268), P54274
# T6 chain: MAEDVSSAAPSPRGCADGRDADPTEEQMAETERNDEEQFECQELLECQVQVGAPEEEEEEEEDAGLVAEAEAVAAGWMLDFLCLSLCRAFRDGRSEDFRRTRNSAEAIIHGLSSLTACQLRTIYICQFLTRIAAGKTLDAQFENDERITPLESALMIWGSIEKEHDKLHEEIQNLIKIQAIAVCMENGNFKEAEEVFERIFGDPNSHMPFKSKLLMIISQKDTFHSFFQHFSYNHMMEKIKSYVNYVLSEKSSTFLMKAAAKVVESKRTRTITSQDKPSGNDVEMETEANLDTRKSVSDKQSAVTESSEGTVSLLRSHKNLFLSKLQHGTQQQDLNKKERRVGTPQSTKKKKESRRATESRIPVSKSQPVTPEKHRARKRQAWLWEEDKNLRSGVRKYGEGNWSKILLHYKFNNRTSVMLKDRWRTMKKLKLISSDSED
# Biological target: T1, TDRKH 290-430 TUDOR+SNase (domain begin …
# Assay: phage ELISA signal ratio (GST-PRM binding over GST background); higher = stronger binding of peptide-phage to the PRM
# In short: (§1)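 Each value is the phage ELISA signal on the glutathione S-transferase (GST)-domain fusion divided by the signal on GST alone. Human peptide recognition domains were expressed in 96-well plates, fused to the C-terminus of GST, and selected against an M13 phage library carrying randomized, cysteine-free, glycine-flanked hexadecapeptides on the gene-8 major coat protein. After five selection rounds, approximately 48 individual clones from rounds 4 and 5 were tested by phage ELISA, and positive clones were sequenced.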
row,Binder,phage ELISA signal ratio
1,HELHGHLGPYGYPAGT,7.85
2,REMLDYYQGVWVPPVS,4.26

# Biological target: T2, STAM 1-143 VHS (domain begin residue: …
# Assay: as above
# In short: as §1
row,Binder,phage ELISA signal ratio
1,NPHSHQQFMQAVENHI,22.2

# Biological target: T3, TOM1L1 1-150 VHS (domain begin residue: …
# Assay: as above
# In short: as §1
row,Binder,phage ELISA signal ratio
1,DMLDWSWTEEVELWFQ,24.5
2,ADGWGWYENWVWPASM,4.28
3,DDHLWHPSFKWWDEYV,15.8
4,FVDWDIPSWWFQQVTS,15.1
5,LEWTWYDTWTWPEESQ,22
6,WDEEDDHWWEHFFWFQ,12.6

# Biological target: T4, TDRD1 261-449 TUDOR (domain begin …
# Assay: as above
# In short: as §1
row,Binder,phage ELISA signal ratio
1,ELWQHWDMWNVEEPEF,7.88
2,IWDQWYEWNSEWDRLP,3.57
3,EPGHWMEWIWDTIELE,9.32

# Biological target: T5, TOM1L2 1-153 VHS (domain begin residue: …
# Assay: as above
# In short: as §1
row,Binder,phage ELISA signal ratio
1,GLASYFADNYHLIFSE,22.4
2,YQDWDWDPEMKRMVVS,4.04
3,IEIPWTQEFIQHWTQG,18.4
4,KWNDDDWWTYFVSQVE,20.3
5,MMFAGLGTPNPYEVTT,16.9
6,QTPLEAFWEAYDSISW,23.1
7,DRKLSQQELALWAYII,27.7

# Biological target: TLN2 312-417 IRS (domain begin residue: 312, domain end residue: 417), Q9Y4G6
# Assay: as above
# In short: as §1
# Chain of TLN2 312-417 IRS (domain begin residue: 312, domain end residue: 417), Q9Y4G6 (Q9Y4G6 whole entry): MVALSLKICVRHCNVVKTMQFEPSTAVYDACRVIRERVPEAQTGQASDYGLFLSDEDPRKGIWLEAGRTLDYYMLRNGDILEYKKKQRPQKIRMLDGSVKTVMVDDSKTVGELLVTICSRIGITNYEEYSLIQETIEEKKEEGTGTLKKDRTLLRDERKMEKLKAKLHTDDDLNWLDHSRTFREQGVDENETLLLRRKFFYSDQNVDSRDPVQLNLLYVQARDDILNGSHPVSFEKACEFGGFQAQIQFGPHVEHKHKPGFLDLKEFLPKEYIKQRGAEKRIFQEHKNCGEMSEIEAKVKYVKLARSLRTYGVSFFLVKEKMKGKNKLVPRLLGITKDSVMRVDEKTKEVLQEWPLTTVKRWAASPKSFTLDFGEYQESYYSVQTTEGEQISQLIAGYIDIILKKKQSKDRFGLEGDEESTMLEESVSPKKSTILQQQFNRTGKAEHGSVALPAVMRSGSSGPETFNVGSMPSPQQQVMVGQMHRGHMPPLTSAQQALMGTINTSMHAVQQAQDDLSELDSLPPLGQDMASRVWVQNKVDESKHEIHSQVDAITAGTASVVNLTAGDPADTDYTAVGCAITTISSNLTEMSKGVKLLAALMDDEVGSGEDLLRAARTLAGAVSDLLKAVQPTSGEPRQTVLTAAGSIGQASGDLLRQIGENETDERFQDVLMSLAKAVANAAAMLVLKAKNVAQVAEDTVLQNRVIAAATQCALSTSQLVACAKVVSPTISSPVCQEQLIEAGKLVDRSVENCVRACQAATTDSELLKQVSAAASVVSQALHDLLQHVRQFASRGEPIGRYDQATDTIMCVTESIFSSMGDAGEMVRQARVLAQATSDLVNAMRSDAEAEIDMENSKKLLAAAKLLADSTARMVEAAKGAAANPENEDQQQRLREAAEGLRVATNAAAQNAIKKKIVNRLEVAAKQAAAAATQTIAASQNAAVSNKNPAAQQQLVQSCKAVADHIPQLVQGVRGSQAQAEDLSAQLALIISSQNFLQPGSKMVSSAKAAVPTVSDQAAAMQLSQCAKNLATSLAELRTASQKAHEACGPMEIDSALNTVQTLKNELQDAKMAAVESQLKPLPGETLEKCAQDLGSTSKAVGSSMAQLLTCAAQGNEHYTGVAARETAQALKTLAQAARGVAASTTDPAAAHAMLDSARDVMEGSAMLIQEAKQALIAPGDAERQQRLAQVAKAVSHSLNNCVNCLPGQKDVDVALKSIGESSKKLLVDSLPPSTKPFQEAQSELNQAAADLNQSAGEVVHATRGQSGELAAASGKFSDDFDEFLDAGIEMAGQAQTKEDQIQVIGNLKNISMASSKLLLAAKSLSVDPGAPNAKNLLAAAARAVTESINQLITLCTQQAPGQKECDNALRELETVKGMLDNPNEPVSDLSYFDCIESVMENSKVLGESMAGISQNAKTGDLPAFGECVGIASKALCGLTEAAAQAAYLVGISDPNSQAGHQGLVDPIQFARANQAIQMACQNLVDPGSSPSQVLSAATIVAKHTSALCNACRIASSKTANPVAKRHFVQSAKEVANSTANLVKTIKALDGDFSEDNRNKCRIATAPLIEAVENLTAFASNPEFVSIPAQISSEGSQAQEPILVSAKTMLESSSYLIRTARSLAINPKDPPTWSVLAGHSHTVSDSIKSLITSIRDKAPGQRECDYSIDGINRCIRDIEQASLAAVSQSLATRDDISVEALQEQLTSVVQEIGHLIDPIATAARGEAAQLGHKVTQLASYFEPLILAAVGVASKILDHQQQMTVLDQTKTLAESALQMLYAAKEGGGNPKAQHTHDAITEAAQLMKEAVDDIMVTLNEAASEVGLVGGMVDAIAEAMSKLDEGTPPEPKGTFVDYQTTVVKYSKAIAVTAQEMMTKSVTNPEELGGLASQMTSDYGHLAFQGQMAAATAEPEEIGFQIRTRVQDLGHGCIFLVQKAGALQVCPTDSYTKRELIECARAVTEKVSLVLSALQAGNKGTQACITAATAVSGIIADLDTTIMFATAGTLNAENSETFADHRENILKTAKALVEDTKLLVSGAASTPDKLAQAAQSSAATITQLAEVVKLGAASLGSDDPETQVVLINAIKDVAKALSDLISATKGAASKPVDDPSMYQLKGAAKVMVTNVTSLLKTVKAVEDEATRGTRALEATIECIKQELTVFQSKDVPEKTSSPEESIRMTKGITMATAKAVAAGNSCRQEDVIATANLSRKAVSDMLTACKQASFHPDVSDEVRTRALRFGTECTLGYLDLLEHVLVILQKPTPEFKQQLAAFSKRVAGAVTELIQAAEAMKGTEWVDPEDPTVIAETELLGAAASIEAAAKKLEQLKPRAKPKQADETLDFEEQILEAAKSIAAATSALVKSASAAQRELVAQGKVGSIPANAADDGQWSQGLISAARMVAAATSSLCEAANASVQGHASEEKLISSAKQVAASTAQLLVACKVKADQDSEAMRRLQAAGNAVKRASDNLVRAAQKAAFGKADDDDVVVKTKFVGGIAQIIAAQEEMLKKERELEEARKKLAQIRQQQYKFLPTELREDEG
row,Binder,phage ELISA signal ratio
1,WTASQYWVYEDGFIPG,23.7
2,NQDRVWVGNSAFKSPD,22
3,VENVYYGPYQWEGSFQ,15.4
4,DMVWTNSFLHSHSQLV,19.5

# Biological target: TOM1 1-153 VHS (domain begin residue: 1, domain end residue: 153), O60784
# Assay: as above
# In short: as §1
# Chain of TOM1 1-153 VHS (domain begin residue: 1, domain end residue: 153), O60784 (O60784 whole entry): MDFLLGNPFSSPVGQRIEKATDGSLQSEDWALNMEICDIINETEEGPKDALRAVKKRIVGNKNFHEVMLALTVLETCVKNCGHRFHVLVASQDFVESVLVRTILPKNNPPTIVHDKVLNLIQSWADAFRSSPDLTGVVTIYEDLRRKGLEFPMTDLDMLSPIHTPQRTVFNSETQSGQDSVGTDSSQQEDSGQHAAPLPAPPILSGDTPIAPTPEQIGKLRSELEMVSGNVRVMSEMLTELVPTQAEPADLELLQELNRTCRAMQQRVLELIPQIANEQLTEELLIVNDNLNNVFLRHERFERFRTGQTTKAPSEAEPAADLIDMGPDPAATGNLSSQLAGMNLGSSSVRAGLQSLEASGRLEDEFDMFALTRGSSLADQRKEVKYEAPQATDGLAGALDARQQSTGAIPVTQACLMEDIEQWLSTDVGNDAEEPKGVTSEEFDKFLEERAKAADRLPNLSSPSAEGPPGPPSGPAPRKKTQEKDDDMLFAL
row,Binder,phage ELISA signal ratio
1,QVWWEAYEKRLHVETE,8.09
2,EWWLSYDPHWVETISA,5.42

# Biological target: T6, TERF1 58-268 TRF (domain begin residue: …
# Assay: as above
# In short: as §1
row,Binder,phage ELISA signal ratio
1,SFPLEFTTDYMYNLMA,18.2

# Biological target: TLN1 309-401 IRS (domain begin residue: 309, domain end residue: 401), Q9Y490
# Assay: as above
# In short: as §1
row,Binder,phage ELISA signal ratio
1,PNVGEWQYNLSYIWEM,15.5
2,VETQWEQWQEYGLKFS,16.2
